Results published in PubChem BioAssay (EPA / NIEHS).
Records with an inconclusive call do not appear. Activity calls are given as the source filed them. The calls were made as follows, unless noted: active = hit-call score of the fitted dose curve at least 0.9, where 1 is the maximum; inconclusive = response in the unintended direction; inactive = score below 0.9.

Tests used:
[1] = molecular target: Oxysterols receptor LXR-alpha (Homo sapiens) (UniProt Q13133); assay: ATG_LXRa_TRANS: Attagene TRANS-FACTORIAL HepG2 Assay for human Liver X Receptor alpha (LXRa) (AID 2282980); settings: HepG2 Attagene TRANS reporter, LXRa transactivation
Oxysterols receptor LXR-alpha (Homo sapiens), sequence (Q13133 whole entry, looked up, the tested form may be a part): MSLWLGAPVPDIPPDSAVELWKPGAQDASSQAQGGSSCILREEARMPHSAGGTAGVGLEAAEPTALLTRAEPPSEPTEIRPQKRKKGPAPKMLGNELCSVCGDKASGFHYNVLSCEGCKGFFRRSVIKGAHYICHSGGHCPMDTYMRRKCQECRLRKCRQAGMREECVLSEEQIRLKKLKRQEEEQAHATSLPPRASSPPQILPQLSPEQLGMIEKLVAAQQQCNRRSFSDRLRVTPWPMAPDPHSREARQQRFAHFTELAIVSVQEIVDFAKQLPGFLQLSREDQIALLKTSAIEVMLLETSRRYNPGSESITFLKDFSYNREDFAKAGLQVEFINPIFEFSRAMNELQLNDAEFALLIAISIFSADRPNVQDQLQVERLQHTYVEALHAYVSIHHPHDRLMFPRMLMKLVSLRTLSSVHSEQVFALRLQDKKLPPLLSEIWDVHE
How it was run: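 Transfect HepG2 with GAL4-UAS multiplex reporter constructs (TRANS format, chimeric receptor-GAL4); treat 24 h; extract RNA, reverse-transcribe, PCR-amplify, FAM-label, HpaI-digest; resolve fragments by capillary electrophoresis. Upward response vs DMSO.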

[2] = molecular target: Hepatocyte nuclear factor 4-alpha (Homo sapiens) (UniProt P41235); assay: ATG_HNF4a_TRANS: Attagene TRANS-FACTORIAL HepG2 Assay for human Hepatocyte Nuclear Factor 4 alpha (HNF4a) (AID 2282982); settings: HepG2 HNF4a transactivation reporter, mRNA readout
Hepatocyte nuclear factor 4-alpha (Homo sapiens), sequence (P41235 whole entry, looked up, the tested form may be a part): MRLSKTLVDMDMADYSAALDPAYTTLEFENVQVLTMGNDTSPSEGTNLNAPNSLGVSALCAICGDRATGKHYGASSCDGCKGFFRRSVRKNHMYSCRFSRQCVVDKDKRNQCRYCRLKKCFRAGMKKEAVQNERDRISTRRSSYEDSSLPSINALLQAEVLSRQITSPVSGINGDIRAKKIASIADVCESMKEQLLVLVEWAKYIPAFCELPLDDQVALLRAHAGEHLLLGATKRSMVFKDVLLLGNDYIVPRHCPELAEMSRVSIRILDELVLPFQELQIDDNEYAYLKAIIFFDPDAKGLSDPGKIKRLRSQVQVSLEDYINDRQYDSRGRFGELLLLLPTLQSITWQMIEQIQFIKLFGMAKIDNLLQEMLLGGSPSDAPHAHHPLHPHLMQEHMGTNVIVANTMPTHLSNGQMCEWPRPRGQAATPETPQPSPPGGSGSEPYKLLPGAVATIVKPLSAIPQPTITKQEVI
How it was run: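 Readout is fluorescent reporter-transcript fragments resolved by capillary electrophoresis after RT-PCR from HepG2 cells dosed for 24 h. Cells carried transfected GAL4-UAS reporter constructs measuring exogenous NR-GAL4 chimera activity; DMSO served as baseline.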

[3] = ATG_M_06_TRANS: Attagene TRANS-FACTORIAL HepG2 Assay for M06 Transcription Factor (Internal Marker) (AID 2282983); settings: HepG2 Attagene TRANS M06 internal marker reporter;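 also: reporter transcript level by RT-PCR then capillary electrophoresis fluorescence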
How it was run: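 Transfect HepG2 with MRTUs → dose compounds 24 h → isolate RNA, oligo(dT) RT → PCR with reporter primers → 6-FAM primer extension → HpaI digest → CE fragment analysis. Positive direction vs DMSO.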

[4] = ATG_M_32_TRANS: Attagene TRANS-FACTORIAL HepG2 Assay for M32 Transcription Factor (Internal Marker) (AID 2282984); settings: HepG2 Attagene TRANS M32 internal marker reporter;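 also: transcript level of a background control reporter unit measured by RT-PCR and capillary electrophoresis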
How it was run: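 Measures reporter mRNA induction in human HepG2 liver cells after 24 h chemical treatment. Transcripts from transiently transfected GAL4-UAS reporter units are amplified, fluorescently labelled and sized by capillary electrophoresis; gain of signal relative to DMSO.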

[5] = molecular target: Nuclear receptor subfamily 4 group A member 2 (Homo sapiens) (UniProt P43354); assay: ATG_NURR1_TRANS: Attagene TRANS-FACTORIAL HepG2 Assay for human Nuclear Receptor Related Protein 1 (NURR1) (AID 2282985); settings: HepG2 Attagene TRANS reporter, mRNA readout
Nuclear receptor subfamily 4 group A member 2 (Homo sapiens), sequence (P43354 whole entry, looked up, the tested form may be a part): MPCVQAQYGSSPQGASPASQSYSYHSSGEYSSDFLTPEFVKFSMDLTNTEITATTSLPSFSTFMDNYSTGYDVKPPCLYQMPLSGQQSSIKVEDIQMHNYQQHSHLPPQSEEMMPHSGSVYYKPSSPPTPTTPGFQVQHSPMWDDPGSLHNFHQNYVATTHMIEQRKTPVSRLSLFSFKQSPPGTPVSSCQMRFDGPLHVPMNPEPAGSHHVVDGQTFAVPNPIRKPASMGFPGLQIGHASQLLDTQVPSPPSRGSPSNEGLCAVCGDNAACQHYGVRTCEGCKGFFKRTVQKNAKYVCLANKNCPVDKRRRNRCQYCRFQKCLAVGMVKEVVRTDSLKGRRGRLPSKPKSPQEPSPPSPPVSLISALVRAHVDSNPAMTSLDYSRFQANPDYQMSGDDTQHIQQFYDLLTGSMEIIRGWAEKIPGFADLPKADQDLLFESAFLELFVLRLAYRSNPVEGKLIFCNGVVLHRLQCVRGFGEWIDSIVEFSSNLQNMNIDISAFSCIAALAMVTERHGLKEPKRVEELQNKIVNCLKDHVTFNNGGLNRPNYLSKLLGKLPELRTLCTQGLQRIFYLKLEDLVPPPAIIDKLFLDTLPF
How it was run: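 Transient transfection of HepG2, human liver cells, with multiple GAL4-UAS reporter transcription units. Cells dosed 24 h, RNA isolated, reverse-transcribed, PCR-amplified, FAM-labelled, HpaI-digested, sized by capillary electrophoresis. DMSO served as negative control.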

[6] = molecular target: Transcriptional activator Myb (Homo sapiens) (UniProt P10242); assay: ATG_Myb_CIS: Attagene CIS-FACTORIAL HepG2 Assay for human Myeloblastosis (Myb) Proto-Oncogene Transcription Factor (AID 2282986; active = hit-call score of the fitted dose curve at least 0.9, where 1 is the maximum; inactive = score below 0.9); settings: HepG2 Attagene CIS-FACTORIAL Myb reporter transcription; actives raise or lower the signal
Transcriptional activator Myb (Homo sapiens), sequence (P10242 whole entry, looked up): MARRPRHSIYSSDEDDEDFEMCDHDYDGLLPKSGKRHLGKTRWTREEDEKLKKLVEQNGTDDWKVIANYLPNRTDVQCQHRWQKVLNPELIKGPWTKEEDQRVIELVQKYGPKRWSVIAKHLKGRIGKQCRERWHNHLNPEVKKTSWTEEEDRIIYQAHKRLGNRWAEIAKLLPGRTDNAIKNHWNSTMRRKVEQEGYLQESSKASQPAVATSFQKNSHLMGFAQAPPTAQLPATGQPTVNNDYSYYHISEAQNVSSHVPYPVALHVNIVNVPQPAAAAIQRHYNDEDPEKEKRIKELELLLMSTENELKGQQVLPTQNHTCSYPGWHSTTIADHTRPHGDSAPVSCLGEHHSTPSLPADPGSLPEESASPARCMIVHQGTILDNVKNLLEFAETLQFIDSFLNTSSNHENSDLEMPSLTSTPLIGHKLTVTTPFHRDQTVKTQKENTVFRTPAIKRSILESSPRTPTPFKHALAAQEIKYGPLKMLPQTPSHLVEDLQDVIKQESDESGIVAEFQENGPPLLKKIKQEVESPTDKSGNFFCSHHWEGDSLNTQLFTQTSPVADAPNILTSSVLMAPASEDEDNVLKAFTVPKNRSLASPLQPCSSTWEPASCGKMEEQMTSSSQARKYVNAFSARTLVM
How it was run: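 HepG2, transient MRTU transfection (cis-element promoters, endogenous TF activity), 24 h compound exposure. Readout: reporter mRNA via RT-PCR, 6-FAM labeling, HpaI digest, capillary electrophoresis. Gain/loss fit vs DMSO.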

[7] = molecular target: Oxysterols receptor LXR-beta (Homo sapiens) (UniProt P55055); assay: ATG_LXRb_TRANS: Attagene TRANS-FACTORIAL HepG2 Assay for human Liver X Receptor beta (LXRb) (AID 2282981); settings: HepG2 Attagene TRANS GAL4-LXRb reporter, mRNA
Oxysterols receptor LXR-beta (Homo sapiens), sequence (P55055 whole entry, looked up, the tested form may be a part): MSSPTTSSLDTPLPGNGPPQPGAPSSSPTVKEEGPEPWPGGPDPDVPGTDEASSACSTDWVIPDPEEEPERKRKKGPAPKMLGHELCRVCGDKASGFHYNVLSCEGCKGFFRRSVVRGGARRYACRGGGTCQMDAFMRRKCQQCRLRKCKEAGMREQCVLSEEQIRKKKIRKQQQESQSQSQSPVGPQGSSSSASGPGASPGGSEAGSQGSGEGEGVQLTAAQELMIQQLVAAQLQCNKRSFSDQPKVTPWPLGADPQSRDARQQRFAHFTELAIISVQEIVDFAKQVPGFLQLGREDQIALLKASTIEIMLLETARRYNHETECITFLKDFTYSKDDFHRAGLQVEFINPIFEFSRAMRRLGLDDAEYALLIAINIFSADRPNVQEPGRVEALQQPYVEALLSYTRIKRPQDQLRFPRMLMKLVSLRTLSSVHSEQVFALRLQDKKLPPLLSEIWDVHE
How it was run: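 Transient transfection HepG2 (multiplexed RTUs, GAL4-UAS); NR-Gal4 chimera; 24 h exposure; RNA → RT-PCR → 6-FAM primer extension → HpaI → CE; increase vs DMSO.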

[8] = molecular target: Nuclear respiratory factor 1 (Homo sapiens) (UniProt Q16656); assay: ATG_NRF1_CIS: Attagene CIS-FACTORIAL HepG2 Assay for human Nuclear Respiratory Factor 1 (NRF1) Orphan Gene (AID 2282987; active = hit-call score of the fitted dose curve at least 0.9, where 1 is the maximum; inactive = score below 0.9); settings: HepG2 NRF1 cis-element reporter, Attagene multiplex; actives raise or lower the signal
Nuclear respiratory factor 1 (Homo sapiens), sequence (Q16656 whole entry, looked up): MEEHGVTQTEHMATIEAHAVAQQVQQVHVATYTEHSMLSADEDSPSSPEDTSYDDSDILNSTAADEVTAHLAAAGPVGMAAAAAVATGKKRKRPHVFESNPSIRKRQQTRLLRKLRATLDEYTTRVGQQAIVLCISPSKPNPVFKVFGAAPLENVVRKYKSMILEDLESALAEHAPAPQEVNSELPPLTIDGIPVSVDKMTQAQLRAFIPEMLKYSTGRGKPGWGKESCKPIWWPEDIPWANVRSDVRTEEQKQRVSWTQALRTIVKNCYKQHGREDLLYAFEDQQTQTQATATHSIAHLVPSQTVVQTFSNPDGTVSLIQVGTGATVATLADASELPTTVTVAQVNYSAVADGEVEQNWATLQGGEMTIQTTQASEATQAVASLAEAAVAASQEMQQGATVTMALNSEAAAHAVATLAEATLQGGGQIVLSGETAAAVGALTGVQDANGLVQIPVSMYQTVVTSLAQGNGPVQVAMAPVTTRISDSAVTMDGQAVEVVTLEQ
How it was run: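 Endogenous NRF1-driven reporter transcription measured in transiently transfected human HepG2 liver cells. Readout: reporter mRNA by RT-PCR and capillary electrophoresis with fluorescence detection, 24 h post-dosing. Gain or loss of signal fitted relative to DMSO baseline.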

Measured: AC50

[O-][Cl+]O
inactive: [1] | [2] | [3] | [4] | [5] | [6]

OCCCBr
inactive: [7] | [2] | [3] | [5] | [6]

CCCCCCCCCCCCCN1CC(C)OC(C)C1 (centres undefined)
inactive: [1] | [3] | [5] | [6] | [8]

Clc1ccc(C(c2ccc(Cl)cc2)C(Cl)(Cl)Cl)cc1
inactive: [7] | [3] | [4] | [5] | [6]

CCN(CC)N=O
inactive: [1] | [3] | [6]

CC(O)CCO (centres undefined)
inactive: [7] | [2] | [3] | [4] | [5] | [6] | [8]

CCC12COCN1COC2
inactive: [1] | [7] | [2] | [6]

O=C1CCCO1
inactive: [7] | [2] | [3] | [6] | [8]

O=C(Oc1ccc(Br)cc1)N1CCN2CCC1CC2
inactive: [1] | [4] | [6]

CCCCOC(=O)c1ccccc1C(=O)OCc1ccccc1
inactive: [1] | [2] | [3] | [4] | [6] | [8]

CCCSC(=O)N(CCC)CCC
inactive: [7] | [2] | [3] | [5] | [6] | [8]

CCCCCCCCOC(=O)c1ccc(C(=O)OCCCCCCCC)c(C(=O)OCCCCCCCC)c1
inactive: [1] | [2] | [5] | [6] | [8]

COC(=O)Nc1nc2ccccc2[nH]1
inactive: [7] | [2] | [3] | [4] | [5] | [6]

Nc1ccc(N=Nc2ccccc2)cc1
inactive: [7] | [2] | [4] | [5] | [6] | [8]

Oc1ccccc1Cl
inactive: [7] | [3] | [4] | [5] | [6]

O=C(O)C1C2CCC(O2)C1C(=O)O (centres undefined)
inactive: [1] | [7] | [2] | [3] | [5] | [6] | [8]

Nc1ccc(Oc2ccc(N)cc2)cc1
inactive: [1] | [3] | [4] | [5] | [6] | [8]

C1=Cc2cccc3cccc1c23
inactive: [7] | [2] | [3] | [4] | [5] | [6]

COC(=O)c1ccccc1N
inactive: [1] | [6] | [8]

CC(C)(C)OOC(C)(C)CCC(C)(C)OOC(C)(C)C
inactive: [1] | [3] | [5] | [6] | [8]

Oc1ccc2ccc3cccc4ccc1c2c34
inactive: [2] | [3] | [4] | [6]

O=[N+]([O-])c1ccc(Oc2ccc(Cl)cc2Cl)cc1
inactive: [3] | [4] | [5] | [6]

[As]#[In]
inactive: [2] | [3] | [5] | [6]

CC(C)(C)OOC(=O)c1ccccc1
inactive: [7] | [3] | [8]
active: [6] 153 µM

c1ccc(N=Nc2ccccc2)cc1
inactive: [3] | [6] | [8]

O=C(Nc1ccccc1)c1ccccc1I
inactive: [3] | [4] | [6] | [8]

CCOc1cccc(C2(N3CCN(c4ccccc4)CC3)CCC(C)CC2)c1 (centres undefined)
inactive: [3] | [6]

Cc1ccc(N)c(N)c1
inactive: [3] | [6]

Cc1ccc([N+](=O)[O-])cc1
inactive: [3] | [6]

c1ccc2c(c1)-c1cccc3cccc-2c13
active: [5] 160 µM
inactive: [3] | [6] | [8]

Nc1cc(Cl)cc(C(=O)O)c1Cl
inactive: [2] | [3] | [6]

CN(C)c1ccccc1
inactive: [3] | [6] | [8]

ClC1=C(Cl)C2(Cl)C3C(Cl)C=CC3C1(Cl)C2(Cl)Cl (centres undefined)
inactive: [7] | [3] | [4] | [6] | [8]

c1ccc(C2CO2)cc1 (centres undefined)
inactive: [4] | [5] | [6] | [8]

Clc1ccccc1Cl
inactive: [2] | [3] | [6]

C[N+](C)(C)CC1CO1 (centres undefined)
inactive: [7] | [4] | [6]

CCN(CC)CCO
inactive: [7] | [3] | [5] | [6] | [8]

CC(C)(C)C(O)(CCc1ccc(Cl)cc1)Cn1cncn1 (centres undefined)
inactive: [3] | [4] | [6] | [8]

N#CC(Br)(Br)C(N)=O
inactive: [3] | [5] | [6] | [8]

Cc1ccc(N)cc1
inactive: [4] | [5] | [6] | [8]

CS(=O)(=O)NC(=O)c1cc(Oc2ccc(C(F)(F)F)cc2Cl)ccc1[N+](=O)[O-]
inactive: [4] | [6] | [8]

CCCCCOC(=O)c1ccccc1C(=O)OCCCCC
inactive: [3] | [4] | [5] | [6]

Cc1ccc(N=C=O)cc1N=C=O
inactive: [3] | [6] | [8]

Cn1cc(-c2ccccc2)c(=O)c(-c2cccc(C(F)(F)F)c2)c1
inactive: [4] | [6]

c1ccc(NNc2ccccc2)cc1
inactive: [2] | [4] | [6]

CCCCC(CC)COC(=O)c1ccc(C(=O)OCC(CC)CCCC)c(C(=O)OCC(CC)CCCC)c1 (centres undefined)
inactive: [7] | [3] | [5] | [6]

Brc1ccc(Oc2ccccc2)cc1
inactive: [7] | [3] | [5] | [6]

ClC1=C(Cl)[C@]2(Cl)[C@H]3[C@H]([C@@H]4C=C[C@H]3C4)[C@@]1(Cl)C2(Cl)Cl
inactive: [2] | [5] | [6] | [8]
